The record followed here is PubChem BioAssay.

Each structure is given as a SMILES string. Values joined by “and” are separate entries in the source; they are usually repeats but may differ in a detail not shown here. Equal entries are not always repeated. Active and inactive are the calls of the source.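 How the source made its calls, unless noted: active means compounds whose cell count with miR-34 switched on is under 0.7 times the count with it off; inactive means the rest.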

A short description of assay [1]: sensitizers of A549 cells to miR-34 induction, primary screen, imaging, A549 dox-inducible miR-34, nuclei and caspase counts (AID 1347080). Particulars: A549 miR-34 inducible, Hoechst nuclei count, 48 h.
The nature of assay [2]: survival rescue of mitochondrial mutant cells in low glucose, primary screen, MELAS cybrids, Rieske KO mouse fibroblasts, CellTiter-Glo (AID 1508586;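 active means mean z-score across replicates of 1.96 or higher in either the MELAS or the Rieske mutant cell line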;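 further: z relative to plate mean and SD of compound and empty wells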). In general terms: Cellular ATP, detected with luciferase, serves as a proxy for viable cell number.
Assay [3] deals with NAD(+) hydrolase SARM1 (Homo sapiens) (UniProt Q6SZW1). Description: SARM1 TIR NADase inhibitors, cell lysate, NAD-Glo luminescence (AID 1508614;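 active means compound whose remaining NAD level is above about 45 nM, limit read from the data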). Particulars: SAM-TIR HEK293T lysate NADase, at 1 µM, stronger effect = higher value.
NAD(+) hydrolase SARM1 (Homo sapiens), sequence (Q6SZW1 whole entry, looked up, the tested form may be a part): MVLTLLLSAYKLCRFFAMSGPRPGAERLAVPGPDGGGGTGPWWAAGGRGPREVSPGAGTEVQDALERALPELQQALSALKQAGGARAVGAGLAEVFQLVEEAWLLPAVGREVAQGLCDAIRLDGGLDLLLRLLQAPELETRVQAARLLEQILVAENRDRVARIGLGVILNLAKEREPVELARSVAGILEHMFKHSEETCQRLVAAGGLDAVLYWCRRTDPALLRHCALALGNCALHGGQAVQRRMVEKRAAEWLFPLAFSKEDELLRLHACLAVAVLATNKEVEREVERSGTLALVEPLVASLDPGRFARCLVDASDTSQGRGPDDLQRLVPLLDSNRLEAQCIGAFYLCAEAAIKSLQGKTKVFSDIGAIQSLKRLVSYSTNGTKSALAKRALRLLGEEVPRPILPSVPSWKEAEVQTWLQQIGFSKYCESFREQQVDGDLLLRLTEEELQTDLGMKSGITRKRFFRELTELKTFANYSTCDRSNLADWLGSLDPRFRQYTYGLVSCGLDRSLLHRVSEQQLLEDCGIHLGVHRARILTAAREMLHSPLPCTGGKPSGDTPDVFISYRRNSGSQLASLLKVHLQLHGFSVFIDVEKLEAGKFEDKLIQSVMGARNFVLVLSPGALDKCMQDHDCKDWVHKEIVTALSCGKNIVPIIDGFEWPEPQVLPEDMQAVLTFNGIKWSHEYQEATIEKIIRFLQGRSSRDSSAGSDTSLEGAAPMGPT
Assay [4] deals with Mitogen-activated protein kinase 7 (Homo sapiens) (UniProt Q13164). Description: ERK5 transactivation activators in reporter cells, primary screen, cell-based, HTS (AID 1508626;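 active means luciferase signal above three times the same-plate solvent-only control wells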;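 further: luciferase driven by Gal4-ERK5 fusion binding five Gal4 sites before minimal TATA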). Particulars: HeLa Gal4-ERK5 transactivation, 18 h, at 5 µM, stronger effect = higher value.
Mitogen-activated protein kinase 7 (Homo sapiens), sequence (Q13164 whole entry, looked up, the tested form may be a part): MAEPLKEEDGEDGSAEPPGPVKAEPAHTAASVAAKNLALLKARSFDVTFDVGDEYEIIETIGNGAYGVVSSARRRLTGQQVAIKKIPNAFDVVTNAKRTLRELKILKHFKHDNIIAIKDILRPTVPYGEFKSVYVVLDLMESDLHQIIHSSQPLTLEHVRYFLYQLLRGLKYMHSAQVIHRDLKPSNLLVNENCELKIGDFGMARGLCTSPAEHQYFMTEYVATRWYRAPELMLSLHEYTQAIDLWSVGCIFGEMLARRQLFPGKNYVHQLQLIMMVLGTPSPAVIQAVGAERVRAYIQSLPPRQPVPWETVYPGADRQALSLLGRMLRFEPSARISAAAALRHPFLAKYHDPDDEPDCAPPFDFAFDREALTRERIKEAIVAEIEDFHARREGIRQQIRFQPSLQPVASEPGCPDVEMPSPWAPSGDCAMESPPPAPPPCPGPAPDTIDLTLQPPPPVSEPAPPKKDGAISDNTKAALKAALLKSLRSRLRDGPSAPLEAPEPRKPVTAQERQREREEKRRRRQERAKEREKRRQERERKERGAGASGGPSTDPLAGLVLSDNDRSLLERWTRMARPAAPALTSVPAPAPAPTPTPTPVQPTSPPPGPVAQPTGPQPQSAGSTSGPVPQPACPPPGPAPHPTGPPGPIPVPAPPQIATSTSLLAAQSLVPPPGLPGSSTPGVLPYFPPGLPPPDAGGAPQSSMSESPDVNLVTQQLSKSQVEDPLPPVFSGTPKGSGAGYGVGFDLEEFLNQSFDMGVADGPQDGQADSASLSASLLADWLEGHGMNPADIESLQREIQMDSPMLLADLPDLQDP
Assay [5] in a line: phospholipid biosynthesis inhibitors in animal cells, primary screen, cell-based, LOPAC library, screen 4 (AID 1347384; call rule not given here). Particulars: phospholipid biosynthesis inhibition screen, at 10 µM.
Assay [6] can be described thus: viability rescue of complex I mutant cybrids, primary screen, cell-based, galactose medium, ATP luminescence (AID 1645843;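 active means z-score of at least 1.8 in each of two replicates, scored against plate mean and spread of sample wells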;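 further: positive z means more ATP and so rescue of galactose-driven cybrid death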). Particulars: complex I mutant cybrid cells, 72 h, stronger effect = higher value.
Assay [7] in a line: LFS_MB_P medulloblastoma growth inhibition, cell-based, chromothripsis tumors, cisplatin or BGB combos (AID 1671449; in the data active means inhibition above about 80%;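 further: cells exposed for 96 hours; 0% = vehicle DMSO and 100% = killing by high DMSO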). Particulars: LFS_MB_P medulloblastoma cells.
A short description of assay [8]: HDN33 neuroblastoma growth inhibition, cell-based, chromothripsis tumors, cisplatin or BGB combos (AID 1671450; in the data active means inhibition above about 80%;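 further: cells exposed to compound for four days; 0% = vehicle DMSO and 100% = cell killing by high DMSO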). Particulars: HDN33 neuroblastoma cells, stronger effect = higher value.
Assay [9] in a line: ICB984 medulloblastoma cell growth inhibition, synergistic combos for chromothripsis tumors, cisplatin or BGB combos (AID 1671451; call rule not given here;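 further: cells exposed for 96 hours before readout; 0% = vehicle DMSO and 100% = killing by high DMSO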). Particulars: ICB984 medulloblastoma cells, drug combinations, stronger effect = higher value.
Assay [10] is described as follows: LFS_MB_1R medulloblastoma cell growth inhibition, synergistic combos for chromothripsis tumors, cisplatin or BGB combos (AID 1671452; in the data active means inhibition above about 80%;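 further: cells exposed for 96 hours before readout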). Particulars: LFS_MB_1R medulloblastoma cells, stronger effect = higher value.
Assay [11] is described as follows: HTB85 osteosarcoma cell growth inhibition, synergistic combos for chromothripsis tumors, BGB or cisplatin IC20 combos (AID 1671453; in the data active means inhibition above about 80%;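 further: cells exposed for 96 hours before readout; 0% = vehicle DMSO and 100% = high DMSO killing control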). Particulars: HTB85 osteosarcoma cells, drug combinations, stronger effect = higher value.
Assay [12] is described as follows: CRL2098 osteosarcoma cell growth inhibition, synergistic combos for chromothripsis tumors, BGB or cisplatin IC20 combos (AID 1671454; in the data active means inhibition above about 80%;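 further: cells exposed for 96 h before readout; 0% = vehicle DMSO and 100% = killing by high DMSO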). Particulars: CRL2098 osteosarcoma cells, drug combinations, stronger effect = higher value.
The nature of assay [13]: HD-MB03 medulloblastoma cell growth inhibition, synergistic combos for chromothripsis tumors, BGB or cisplatin IC20 combos (AID 1671455; in the data active means inhibition above about 83%;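 further: 0% = vehicle DMSO and 100% = high DMSO as cytotoxic control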). Particulars: HD-MB03 medulloblastoma cells, stronger effect = higher value.
Setting [14] is: stronger effect = lower value, cell number ratio, induced over uninduced.
The mark [15] stands for this setting: measured here: relative caspase fold change +Dox/-Dox.
[16] abbreviates: measured here: total cells with miR-34 induction, stronger effect = lower value.
Where [17] appears, read: measured here: total cells without miR-34 induction.
Where [18] appears, read: MELAS cybrid survival, CellTiter-Glo 48 h, stronger effect = higher value.
Setting [19] is: Rieske KO mouse fibroblast survival, CellTiter-Glo 72 h.
The mark [20] stands for this setting: measured here: combination with BGB IC40, at 0.05 µM.

As to `NC(=O)N/N=C/c1ccc([N+](=O)[O-])o1`, the fold change in [1] (setting [14]) was 0.848 (inactive) and 0.979 (inactive); in assay [1] (setting [15]) it was 1.31 and 0.64. The cell count is 7760 and 9710 in assay [1] (setting [16]); 9150 and 9920 in assay [1] (setting [17]). In addition, the z-score in assay [2] (setting [18]) was -0.906 (inactive); in assay [2] (setting [19]), -1.1. The remaining NAD in assay [3] is 10 nM (inactive). Besides, in assay [4], the luciferase signal is 36 AU (inactive).
For `CC(C(=O)O)c1ccc(CC2CCCC2=O)cc1` (stereo unspecified), the fold change in assay [1] (setting [14]) was 1.07 (inactive) and 1 (inactive); in assay [1] (setting [15]) it was 0.862 and 2.11. Moreover, the cell count is 11000 and 10200 in assay [1] (setting [16]); 10200 in assay [1] (setting [17]). Also, the outcome in assay [5] was inactive. For the same molecule, the remaining NAD in [3] was 10 nM (inactive). Besides, the z-score in assay [6] was 0.695 (inactive) and 0.805 (inactive).
With `C[C@](N)(Cc1ccc(O)cc1)C(=O)O`, the fold change is 1.06 (inactive) in assay [1] (setting [14]) and 0.881 in [1] (setting [15]). Moreover, the results for the cell count in [1] (setting [16]) and in assay [1] (setting [17]) were 10300 and 9680, respectively. Also, the call in assay [5] was inactive. In addition, the luciferase signal in [4] was 60 AU (inactive). Moreover, the z-score in [6] was 0.71 (inactive).
For the molecule `C[n+]1cc2c3c(ccc2c2ccc4cc5c(cc4c21)OCO5)OCO3`, the fold change in assay [1] (setting [14]) is 0.823 (inactive) and 1.84 (inactive) and 1.11 (inactive); in assay [1] (setting [15]), 0.926 and 0.714 and 1.64. For the same molecule, the cell count in [1] (setting [16]) is 552 and 933 and 1830; in [1] (setting [17]), 672 and 507 and 1640. The molecule was classed as inactive in assay [5]. For the same molecule, in assay [3], the remaining NAD was 10 nM (inactive). In addition, in assay [4], the luciferase signal was 84 AU (inactive). Besides, the z-score in assay [6] is -1.38 (inactive).
For the molecule `CCn1cc(C(=O)O)c(=O)c2cc3c(cc21)OCO3`, the fold change in assay [1] (setting [14]) is 1.06 (inactive) and 0.943 (inactive) and 0.852 (inactive); in [1] (setting [15]), 0.823 and 1.43 and 2.84. The cell count was 10300 and 9150 and 11200 in assay [1] (setting [16]); 9710 and 9700 and 13200 in assay [1] (setting [17]). Besides, in assay [5], the molecule was classed as inactive. Also, the z-score in [2] (setting [18]) is 0.663 (inactive); in assay [2] (setting [19]), 0.252; in assay [6] it was 0.245 (inactive). In assay [3], the remaining NAD was 10 nM (inactive). Moreover, the luciferase signal in assay [4] is 88 AU (inactive). Moreover, the inhibition (as a rule, the drop in the measured response relative to a control, in per cent) in assay [7] (at 0.5 µM, stronger effect = higher value) was -36.8% (inactive); in [7] (measured here: combination with BGB IC20, at 0.005 µM), -15.7%; in assay [7] (measured here: combination with BGB IC40, at 0.005 µM), -20.3%; in assay [7] (setting [20]), -2.68%; in assay [7] (measured here: combination with cisplatin, at 0.5 µM, stronger effect = higher value), -50%; in assay [7] (measured here: combination with cisplatin, at 5 µM, stronger effect = higher value), -47.2%. In addition, the inhibition is -6.85% in assay [8] (BGB combo, at 5 µM); 11.7% (inactive) in assay [8] (at 0.5 µM); -11.4% in assay [8] (cisplatin combo, at 5 µM); 31.7% in [8] (measured here: with BGB IC20 combination, at 0.5 µM); -3.7% in [8] (measured here: with cisplatin IC20 combination, at 0.5 µM); 13.3% in assay [8] (single agent, at 5 µM). Moreover, the inhibition in assay [9] (BGB IC20 combo, at 0.005 µM) was -17.2%; in assay [9] (BGB IC40 combo, at 0.005 µM), 7.28%; in assay [9] (BGB IC40 combo, at 0.05 µM) it was 6.59%; in assay [9] (at 0.5 µM) it was -11.6% (inactive); in assay [9] (cisplatin combo, at 0.05 µM) it was 6.59%; in assay [9] (cisplatin combo, at 0.5 µM) it was -23.1%. In addition, the inhibition in [9] (cisplatin combo, at 5 µM) was 6.27%; in assay [9] (measured here: 5 uM single agent, at 5 µM), -34.2%; in assay [10] (at 0.5 µM), 0.84% (inactive); in assay [10] (setting [20]), -15.9%; in assay [10] (measured here: combination with cisplatin, at 0.5 µM), -7.75%; in assay [10] (measured here: combination with cisplatin, at 5 µM) it was -5.64%. The inhibition in assay [11] (at 0.5 µM) is -2.07% (inactive); in assay [11] (measured here: with BGB IC20, at 0.5 µM), -19.1%; in assay [11] (measured here: with BGB IC20, at 5 µM) it was -10.5%; in assay [11] (measured here: with cisplatin IC20, at 0.5 µM), 12%; in assay [11] (measured here: with cisplatin IC20, at 5 µM) it was 2.66%; in assay [11] (single agent, at 5 µM), -16.7%. Moreover, the inhibition in assay [12] (at 0.5 µM) was -34.7% (inactive); in assay [12] (measured here: combination with BGB at IC20, at 0.5 µM), -42.4%; in assay [12] (measured here: combination with cisplatin at IC20, at 0.5 µM) it was -29.3%; in [13] (at 0.5 µM) it was 1.11% (inactive); in [13] (measured here: combo with BGB at IC20, at 0.5 µM), -0.045%; in assay [13] (measured here: combo with cisplatin at IC20, at 0.5 µM), -3.84%.
